# Laboratory results from ChEMBL document CHEMBL4513216, “Probing the Open Global Health Chemical Diversity Library for Multistage-Active Starting Points for Next-Generation Antimalarials” (ACS Infect Dis, 2020).
# Hit rate of the full screen: of about 69,000 compounds, about 8,600 (12%) showed an effect of 50% or more. Only a selection was taken, and strong results are over-represented in it overall.
# Test system: Plasmodium berghei
# Assay: Screen against P. berghei liver stage (PbLuc), transformed with Luciferase, at 10uM
# Assay type: functional, HepG2
# Details: tested at 10 uM
row,SMILES,INHIBITION [%]
1,CN(CC(O)COc1ccc(C(F)(F)F)cc1)C(=O)Nc1nncs1 (stereo unspecified),-0.87
2,c1cc(N2CCOCC(Cc3ccc4[nH]ccc4c3)C2)ncn1 (stereo unspecified),3.91
3,CN(C)c1nc2n(c(=O)n1)CCN2C(=O)Nc1ccc(Cl)cc1,-25.5
4,O=C(c1cc(=O)c(OCc2ccccc2)co1)N1CCSCC1,21.5
5,CCC1COCCN1C(=O)NCc1nccn1CC(C)C (stereo unspecified),8.59
6,COCC(=O)N1CCN(c2cc(C)nc(C3CCCN3C(C)=O)c2)CC1 (stereo unspecified),32.3
7,CCc1nc(CNCC2CCCN2c2cccnn2)no1 (stereo unspecified),23.4
8,COc1cc(F)ccc1NC(=O)NCCNC(=O)OC(C)(C)C,19.1
9,CSc1nnc(C2CCN(C(=O)N3CCCC3)CC2)n1C,16.185
10,c1cc(CN2CCO[C@H]3[C@H](OCCN4CCCC4)CC[C@@H]32)ccn1,38.2
11,CN(C(=O)c1ccnn1C)[C@@H]1CCC[C@@H](Oc2ccccc2)[C@@H]1O,34
12,Cc1[nH]c2nc(CNc3cccc(Cl)c3)nn2c(=O)c1C,-10.7
13,Cc1cnc(-c2nc(C3CCN(Cc4ccccc4Cl)CC3)no2)cn1,32.35
14,O=c1[nH]c(NC2CCCC2)nc2nccc(-c3ccco3)c12,-37.9
15,CCC(C)Oc1ccc(CNCCc2c[nH]cn2)cc1Cl (stereo unspecified),66.8
16,CCN(CC)[C@@H]1CN(Cc2nccn2C)[C@@H]2CCCO[C@H]12,20.1
17,Cn1nc2c(cc1=O)CN(CCOc1ccccc1C#N)CC2,74.8
18,Nc1nc2c(c(NC(=O)Nc3cccc(Cl)c3)n1)CCCC2,88.8
19,CN(CCn1ccnc1-c1ccccn1)S(C)(=O)=O,-36
20,O=C(CN1CC(c2nc(-c3ccco3)no2)C1)NCC1CCCO1 (stereo unspecified),17.7
21,CC(C)C(=O)N1CCC2(CCCN(CCOc3ccccc3)C2)C1 (stereo unspecified),-4.27
22,Cc1nc(CN2CCN(CCOc3ccc(C(C)C)c(C)c3)CC2)no1,25.1
23,Cc1noc(O)c1Cc1ccc2ccccc2c1,-26.2
24,O=C(c1ccc2[nH]ccc2c1)N1CC[C@@H]2CN(CC3CC3)CCO[C@@H]2C1,60.2

row,SMILES,INHIBITION [%]
1,c1ccc(-c2nnc3sc(CCN4CCCC4)nn23)cc1,54.3
2,COc1cc2cc3c(nc2cc1OC)OCCN(Cc1cccs1)C3,-3.94
3,Cc1n[nH]c2nc(-c3ccccc3O)cc(C(=O)O)c12,7.09
4,Cn1cncc1-c1nnc([C@H]2CCN(Cc3cccnc3)C2)o1,39.8
5,Nc1nccc(N2CCCC(CO)(CCOc3ccccc3)C2)n1 (stereo unspecified),86.8
6,CCn1cc(C(=O)Nc2cc(C(=O)OC)ccc2C(=O)OC)cn1,13.3
7,CCN1CC[C@@]2(C(=O)N3CCOCC3)CCN(S(=O)(=O)CC)CC[C@@H]12,17.4
8,O=C(O)[C@@H]1CN(C(=O)c2ccc(Cl)cc2)C[C@H]1c1cccc(F)c1,13.3
9,CN1[C@@H]2CC[C@H]1CN(C(=O)c1sccc1S(N)(=O)=O)CC2,8.74
10,FC(F)(F)c1cccc(OC2CCN(Cc3c[nH]cn3)CC2)c1,88
11,c1cncc(-c2noc(CNc3ncnc4c3CCNCC4)n2)c1,8.74
12,Cc1cnc(C)c(-c2cc(O)c3c(c2)CN(Cc2nccs2)CCO3)n1,-16.9
13,Cc1ccc(CN(Cc2ccccn2)C(=O)[C@H]2CC[C@@H](N)C2)s1,60.8
14,CCCS(=O)(=O)N1C[C@@H]2C[C@H](C(=O)N(C)C)[C@H](C1)O2,49.7
15,COC1COC2(CCN(Cc3ccccc3C)CC2)C1 (stereo unspecified),37.1
16,COC(=O)c1cccc(C(=O)N2CCN(c3cccc(C)c3C)CC2)n1,74.2
17,CN(C)c1nc2c(c(NCc3nnc4n3CCCCC4)n1)CCNC2,5.78
18,CN(C)C(=O)c1c[nH]nc1-c1ccc(CNC(=O)c2cnccn2)cc1,0.5
19,CO[C@@H]1CC[C@@H](N(C)C(=O)c2cn3cc(C)ccc3n2)[C@H]1O,-2.65
20,COc1cc(N2C[C@H]3CCC[C@@H](CN4CCOCC4)[C@H]3C2)ncn1,73
21,CC(C)n1cc(S(=O)(=O)N2CCSCC2)cn1,-28.8
22,CC(=O)Nc1ccc(Cl)c(C(=O)N(C)C(C)c2nccs2)c1 (stereo unspecified),61
23,Cc1cnn(CC2CCCN2Cc2cc(C)no2)c1 (stereo unspecified),22.265
24,CC(NCC(=O)N1CCc2sccc2C1)c1ccccc1F (stereo unspecified),14.9

row,SMILES,INHIBITION [%]
1,COCCCNC(=O)Nc1ccc(F)c(C(N)=O)c1,-23.9
2,CC(C)CN1CCC2(CCN(Cc3nccs3)CC2)C1=O,29
3,O=C(c1ccoc1)N(Cc1cccnc1)C1CC1,17.1
4,O=C(c1cc(C2CC2)nc2onc(-c3ccccc3)c12)N1CC[C@H](O)C1,28.5
5,CCCc1noc(-c2ccc(-n3ncc(C(=O)O)c3C)nc2)n1,7.92
6,CCCc1n[nH]c(C2CN(C(=O)CCCn3cccn3)CCO2)n1 (stereo unspecified),1.81
7,Cc1cccc(CS(=O)(=O)c2nnc(N3CCOCC3)s2)c1,0
8,O=C(C(CNCc1ccccn1)c1ccccc1)N1CCOCC1 (stereo unspecified),-5.32
9,CC(NC(=O)CCC(=O)c1cccs1)c1nnc2n1CCC2 (stereo unspecified),-31.5
10,COc1cc(NCC(O)CN2CCCCCC2)ncn1 (stereo unspecified),-25
11,OC(CNCc1nnc2ccccn12)c1ccc2c(c1)OCO2 (stereo unspecified),-10.8
12,O=C(c1cccnc1)N1CCC2(CC1)COCCN(c1ncccn1)C2,16.8
13,N#CC1COCCN1C(=O)c1ccc2cc[nH]c2c1 (stereo unspecified),53.3
14,Cn1cc(CN2CCC3(CCCN(C(=O)c4cscn4)C3)C2)cn1 (stereo unspecified),-68.5
15,O=C(CNc1cccc(S(=O)(=O)C(F)F)c1)NCc1ccco1,51.7
16,Cc1cc(C)c2c(C(=O)N(C)C)cc(-c3cnc(N)nc3)nc2c1,5.91
17,Clc1cccc(-n2cnnn2)c1N1CCCC1,11
18,CN(C)CC1CN(Cc2ccc(-n3cccn3)cc2)CCO1 (stereo unspecified),15.3
19,CC(C)N(C(=O)c1ccccc1-c1nc2c([nH]1)CCNC2)C(C)C,54.5
20,Cc1cc(-c2cc(-c3cc(CC(=O)O)cs3)nc(N)c2C#N)oc1C,33.9
21,CC(NC(=O)NCCCN(C(C)C)S(C)(=O)=O)c1ccncc1 (stereo unspecified),-11.4
22,Cc1ccc(C2(O)CCN(C(=O)c3cccc(S(C)(=O)=O)c3)CC2)nc1,-6.09
23,CN(C)S(=O)(=O)NC1CCCc2c1cnn2-c1ccc(C(C)(C)C)cc1 (stereo unspecified),58.8
